# Experimental data from PubChem BioAssay AID1566 (Sanford-Burnham Center for Chemical Genomics, 2009).
# In all, about 290,000 compounds went through this assay and about 1,800 (0.62%) were called active. This is one part of a sample in which actives are shown more often than they occur. Unmarked numbers belong to inactive results. Cut-off read from the data, not from the text of the source: active = inhibition above about 50%; inactive = the rest.
# Test: NOD2 signaling inhibitors, cell-based, luminescence, uHTS, HEK293 (AID 1566)
# Conditions: HEK293 NOD2/NF-kB luciferase reporter, at 4 µM, active compounds read high
row,SMILES,inhibition
1,O=C(CN1CCOCC1)N1CCc2ccccc2C(c2ccccc2)C1 (stereo not given),17%
2,COc1ccc(NC(=O)C23CC4CC(C2)CC(n2cnc(Br)n2)(C4)C3)cc1OC,-17.8%
3,CCOc1ccc(C(=O)CCC(=O)O)cc1,16%
4,O=C(COC(=O)CCC(=O)c1cccs1)Nc1ccc(Cl)cn1,-14%
5,COC(=O)C1=C(C(=O)OC)[C@@H]2N(C)c3ccc(OC)cc3[C@@]23C[C@@H](C(=O)OC)N(C(=O)C2CCC2)C3=N1,-5.5%
6,Cc1oc(-c2ccccc2)nc1CSc1nc2c(c(=O)[nH]1)CCC2,30.8%
7,O=C(OC1CCCCC1)c1ccc(NC(=O)C2CCCCC2)cc1,8.6%
8,O=C(Nc1ccccc1)Nc1cccc(C(F)(F)F)c1,-38.6%
9,Cc1cccc(NC(=O)C(Cc2ccccc2)n2cccc2)c1 (stereo not given),9.8%
10,Cc1cc(C(=O)COC(=O)c2ccc(O)cc2)c(C)n1CC1CCCO1 (stereo not given),-113%
11,Cc1ccc2c(COC(=O)c3c(C)noc3C)cc(=O)oc2c1,0.4%
12,Cc1cccc(NC(=O)COC(=O)C2C3CC4OC(=O)C2C4C3)c1C (stereo not given),-27.4%
13,CC(C)(C)c1ccc(OC(=O)Nc2ccc(O)c(C(=O)O)c2)cc1,51.6% (active)
14,O=C(CN1CCCCCCC1)N/N=C/c1ccc([N+](=O)[O-])o1,67.4% (active)
15,O=C(CSc1nnc(CNC(=O)c2ccco2)o1)Nc1ccc(OC(F)(F)F)cc1,9.8%
16,O=C(NC1CCCCCCC1)c1cc(F)c(F)cc1Cl,-57.3%
17,CCOc1ccccc1/C=C/C(=O)NCC(=O)N1CCC(N(C)C2CCCCC2C)CC1 (stereo not given),9.7%
18,COC(=O)C1(Cc2cc(-c3cccnc3)no2)CCN(C(=O)OC(C)(C)C)CC1,15.6%
19,CC1(C)CC(N2CCCC2)=CC(=[N+]2CCCCC2)C1,33.8%
20,COc1ccc(-c2nsc3c(N4CCCCC4)ncnc23)cc1,-13.3%
21,CCCCN(CC)CCCNC(=O)Cn1nc(Cc2ccncc2)c2ccccc2c1=O,2.4%
22,Oc1ccc2ccccc2c1/C=N/Nc1nnc(-c2ncc[nH]2)c2ccccc12,66.3% (active)
23,O=C(NC1CCCc2ccccc21)c1ccc([N+](=O)[O-])cc1 (stereo not given),1.7%

row,SMILES,inhibition
1,CSc1ncc(Cl)c(C(=O)Nc2c(C)cccc2C)n1,-5.2%
2,N#Cc1c(NCCN)nc(-c2ccccc2)c2c1CCCC2,10.4%
3,CCN=C1NN=C(c2cc(C)n(Cc3ccco3)c2C)CS1,82.2% (active)
4,COc1cccc(Oc2c(C)oc3c(CN4CCCCC4)c(O)ccc3c2=O)c1,18.7%
5,O=C(CCl)Nc1cccc(Oc2cnccn2)c1,-47.8%
6,Cc1ccc(S(=O)(=O)Nc2ccc(N3CCOCC3)cc2)cc1,0.3%
7,O=C(NCc1ccccc1)N1CCOCC1,-1.5%
8,CC(=O)NNC(=S)NC(=O)c1cccc([N+](=O)[O-])c1,14.7%
9,Cc1cccc(C)c1NC(=S)NCc1ccncc1,7.5%
10,Cc1ccc(C)c(NC(=O)CCN2C(=O)c3ccccc3C2=O)c1,-5.3%
11,Cc1cccc(-c2cc3c(N=O)c4ccccc4c-3n[nH]2)c1,-162%
12,CCCCCCn1c(NCC)nc2c1c(=O)n(C)c(=O)n2C,30%
13,CCCCNC1=CC(=O)C(=O)c2ccccc21,-26.1%
14,CN1CCN(C(=S)c2cn(Cc3ccccc3F)c3ccccc23)CC1,2.8%
15,Cc1ccc(NC(=O)CSc2ccc3c(c2)OCCO3)c(O)c1,54.3% (active)
16,COc1ccccc1C(CC(=O)Nc1ccc(Cl)cc1)c1ccc(OC(C)C)cc1 (stereo not given),2.5%
17,Cc1ccc(NC(=O)c2cc(C)n(-c3cccc(C)c3)c2C)cc1,-26.4%
18,Oc1ccc(Br)cc1CNc1ccccn1,-10.8%
19,COc1cc2cc(Br)cc(Br)c2nc1C,5.9%
20,CC(C)(C#N)NC(=O)C(=O)c1c(-c2ccccc2)cc2ccccn12,5%
21,CCCCN1C=CC(=C2N=c3cccc([N+](=O)[O-])c3=N2)C=C1,7.8%
22,COc1ccccc1OCC(=O)NC1CCCCCC1,10.3%
23,Cc1oc2ccc(OCc3cccc(Cl)c3)cc2c1C(=O)O,9.4%

row,SMILES,inhibition
1,COc1ccc(-n2ncc3c(N4CCC(C(N)=O)CC4)ncnc32)cc1,-46.4%
2,Cc1cccc(NC(=O)CCSc2ccccc2)c1C,-32.5%
3,Cc1nc(N2CCN(S(=O)(=O)c3ccc(Br)cc3)CC2)c2c(C)c(C)sc2n1,45%
4,CC(=O)Nc1ccc(S(=O)(=O)Nc2nc3ccccc3nc2N2CCCC2)cc1,-6%
5,COC(=O)Cc1ccc(NC(=O)c2ccc(NC(=O)c3ccco3)cc2)cc1,0.9%
6,Cc1sc2ncnc(NCC(O)c3ccc([N+](=O)[O-])cc3)c2c1C (stereo not given),51.7% (active)
7,Cc1cccc(SCC(=O)Nc2ccc3c(c2)OCCO3)c1,-70.2%
8,O=C(CSc1nc2ccccc2c(=O)[nH]1)Nc1cccc([N+](=O)[O-])c1,19.4%
9,N#CC1=C(SCC(=O)NC2CC2)NC(=O)C(C#N)C12CCCCC2 (stereo not given),-1.6%
10,COc1ccc(OCC(=O)N/N=C/c2ccc(N(C)C)cc2)cc1,-12.2%
11,O=C(c1ccc(Sc2cccc(Cl)c2)c([N+](=O)[O-])c1)N1CCN(c2ccccn2)CC1,9.4%
12,COc1ccnc(Oc2ccccc2)c1C(=O)N/C=N/OCc1ccccc1F,2.7%
13,c1ccc2c(-c3c[nH]c4ccccc34)c3ccccc3nc2c1,0%
14,Cc1ncc(CO)c(/C=N/Nc2cccc(Cl)n2)c1O,-52.5%
15,COc1ccc(S(=O)(=O)N/N=C\c2ccc3c(c2)OCO3)cc1,29.5%
16,Cc1cc(C(=O)NCC2COc3ccccc3O2)c2ccccc2n1 (stereo not given),17.7%
17,O=[N+]([O-])c1cc(Cl)ccc1NCCNc1ncc(C(F)(F)F)cc1Cl,12.4%
18,CCN(CC)C(=O)c1ccc2c(=O)n(Cc3ccc4c(c3)OCO4)c(=S)[nH]c2c1,10.2%
19,CCCCCCN1C=CC(=C2C(=O)c3ccccc3C2=O)C=C1,-6.6%
20,CCCCn1c(SCC(=O)c2ccccc2)nc2ccsc2c1=O,13.3%
21,COc1ccc(/C=C2\CC/C(=C\c3ccc(OC)cc3OC)C2=O)c(OC)c1,-4.6%
22,C=CCn1c(-c2cccn(Cc3ccccc3)c2=O)n[nH]c1=S,15.3%
23,Cc1ccc2[nH]c(=O)c3cc(C(=O)N(C)C4CCCCC4)sc3c2c1,56.8% (active)

row,SMILES,inhibition
1,O=C(O)Cc1sc(NCCc2ccccc2)nc1-c1ccc(F)cc1,-6.1%
2,Oc1ccc(N=Nc2ccc3c(c2)OCCO3)c(O)c1,-142%
3,COc1ccccc1CNC(=O)c1cn(C)c2ccc(S(=O)(=O)N3CCCCC3)cc2c1=O,-7.1%
4,O=C(CSc1ccc(Br)cc1)N1CCOCC1,0%
5,O=c1oc2ccccc2cc1-c1cn(-c2ccccc2)c(=S)[nH]1,80.6% (active)
6,O=C(CSc1nncc(=O)[nH]1)Nc1cccc([N+](=O)[O-])c1,67.8% (active)
7,C/C(=N\NC(=O)c1ccc(COc2ccccc2)cc1)c1ccncc1,-1.5%
8,CCCCCCCCNc1ncnc2ccccc12,55.7% (active)
9,COc1ccc(N2C(N)=NC(N)=NC2(C)C)cc1,-2.7%
10,COc1ccc(CCNc2oc(COc3ccc(F)cc3)nc2C#N)cc1,-49.7%
11,COc1ccc(CC(=O)Nc2ccc3c(c2)CCC3)cc1OC,53.3% (active)
12,Nc1ccc(Oc2cc(N)cc(Oc3ccccc3)c2)cc1,-93.4%
13,CCCOc1ccc(C(O)(CCC)CCN2CCCCC2)cc1 (stereo not given),3.4%
14,Fc1ccc2nc(Nc3nc4c(F)cc(F)cc4s3)sc2c1,-36.7%
15,O=C(c1ccc(S(=O)(=O)Cc2cc(F)ccc2F)c([N+](=O)[O-])c1)N1CCCC1,3.3%
16,COc1ccc(S(=O)(=O)N(Cc2cc3cc(C)ccc3[nH]c2=O)CC2CCCO2)cc1 (stereo not given),16.6%
17,O=C(O)c1ccccc1C(=O)Nc1ccc(Oc2cccc3ccccc23)cc1,61.3% (active)
18,O=C(Oc1ccccc1C(=O)Nc1ccccc1)c1ccc(Br)c([N+](=O)[O-])c1,-12.7%
19,CC(=O)c1ccc(O)c(CC=C(C)C)c1,34.2%
20,C/C(=N\NC(N)=S)C1=CCC2C3CC[C@H]4CC(O)CC[C@]4(C)C3CC[C@]12C (stereo not given in full),54.6% (active)
21,COc1cccc(NC(=O)NC2CCCCC2C)c1 (stereo not given),0.4%
